Here are results for 14 compounds from PubChem BioAssay (NCI).

About 83,000 compounds went through this panel and 20% of them were active in at least one assay; those are over-represented in the sample as a whole.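 Each cell line was grown in a 96-well plate and treated with one concentration of compound for 48 hours. Values below 10 were considered active.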 Values without a mark were called inactive. The source made the active and inactive calls.

Test systems include NCI-H23 lung; NCI-H226 lung; NCI-H322M lung; HOP-62 NSCLC; NCI-H460 lung; HOP-92 NSCLC; NCI-H522 lung; 786-0 renal; COLO 205 colon; A549/ATCC NSCLC.
Test in all cases: NCI-60 one-dose screen, 48 h (100 = growth as untreated, 0 = no growth, -100 = all killed)
Holding throughout (settings): 10 µM unless noted

For the compound `CCCCCCCCCCCCC[N+](C)(C)Cc1ccccc1`, the growth was -22.8% (active) in the assay with NCI-H23 lung; -8.07% (active) with NCI-H226 lung; 82.5% with NCI-H322M lung; -73.1% (active) in the assay on HOP-62 NSCLC; 0.965% (active) in the assay on NCI-H460 lung; -64.3% (active) in the assay on HOP-92 NSCLC. In addition, the values for the growth with NCI-H522 lung, with 786-0 renal and in the assay with COLO 205 colon were -60.1% (active), -56.1% (active) and -91.8% (active), respectively.
With `Cc1ccc(/C=C2\SC(=S)N(CC(=O)NCCCN3CCOCC3)C2=O)cc1`, the growth in the assay with NCI-H23 lung was 99.6%; in the assay with NCI-H226 lung, 91%; in the assay on NCI-H322M lung, 104%; with HOP-62 NSCLC, 103%; in the assay on NCI-H460 lung, 103%; in the assay with HOP-92 NSCLC, 91.5%. In addition, the figures for the growth in the assay with A549/ATCC NSCLC, in the assay with 786-0 renal and with COLO 205 colon were 102%, 104% and 111%, respectively.
In the case of `O=C(N/N=C/c1ccccc1O)c1ccccc1Nc1ccnc(C(F)(F)F)c1`, the growth with NCI-H23 lung is 30.2%; with NCI-H226 lung, -11.7% (active); with NCI-H322M lung, 13.1%; with HOP-62 NSCLC it was -5.32% (active); in the assay with NCI-H460 lung it was -13.2% (active); in the assay on HOP-92 NSCLC, 7.01% (active). In addition, the growth in the assay with NCI-H522 lung is 24%; in the assay on 786-0 renal, 0.0938% (active); in the assay on COLO 205 colon, 14.7%.
With `N#C/C(=C\c1ccc(-c2cc(C(F)(F)F)ccc2Cl)o1)c1nc(-c2ccco2)cs1`, the growth in the assay on NCI-H23 lung is 93.7%; in the assay on NCI-H226 lung, 96.2%; with NCI-H322M lung, 103%; in the assay on HOP-62 NSCLC, 96.1%; in the assay on NCI-H460 lung, 102%; with HOP-92 NSCLC, 101%. In addition, the growth was 108% with A549/ATCC NSCLC, 104% in the assay with 786-0 renal and 119% in the assay with COLO 205 colon.
For `CC1=C[C@H]2c3c(c(O)c(O)c4oc(-c5ccccc5)cc(=O)c34)[C@H](c3cc(O)c(O)c4oc(-c5ccccc5)cc(=O)c34)[C@H]2C(C)(C)C1`, the growth in the assay on NCI-H23 lung was -14.4% (active); with NCI-H226 lung, -3.14% (active); in the assay on NCI-H322M lung it was 6.91% (active); in the assay with HOP-62 NSCLC it was -2.06% (active); with NCI-H460 lung, -31.8% (active); with HOP-92 NSCLC it was -10% (active). Also, the growth was 2.87% (active) with A549/ATCC NSCLC, -22.8% (active) in the assay on 786-0 renal and 4.64% (active) in the assay on COLO 205 colon.
For `COc1ccc(/C=C/c2nc(-c3n[nH]c(=O)n3-c3ccccc3)c3ccccc3n2)cc1`, the growth is 94.8% in the assay with NCI-H23 lung; 93.5% in the assay with NCI-H226 lung; 93.7% in the assay with NCI-H322M lung; 95.8% with HOP-62 NSCLC; 100% in the assay on NCI-H460 lung; 101% with HOP-92 NSCLC. Moreover, the growth in the assay with A549/ATCC NSCLC was 99.9%; in the assay with 786-0 renal, 94%; in the assay with COLO 205 colon it was 105%.
For the compound `CC(=O)NCC1c2c(n(C)c3c(Cl)c(Cl)ccc23)C(=O)NC1(C)C` (stereo not given), the growth with NCI-H23 lung is 90.3%; in the assay on NCI-H226 lung it was 97.1%; in the assay with NCI-H322M lung it was 91.9%; in the assay on HOP-62 NSCLC, 88.2%; with NCI-H460 lung it was 96.6%; in the assay with HOP-92 NSCLC, 90.6%. Also, the values for the growth in the assay with A549/ATCC NSCLC, with 786-0 renal and in the assay on COLO 205 colon were 94.4%, 100% and 113%, respectively.
Regarding `CCCCn1c(-c2ccc(C(=O)O/N=C(\N)c3ccc4ccccc4c3)cc2)nc(-c2ccccc2)c1-c1ccccc1`, the growth is 65% in the assay with NCI-H23 lung; 61.7% with NCI-H226 lung; 80.8% in the assay on NCI-H322M lung; 91.5% in the assay with HOP-62 NSCLC; 26.3% with NCI-H460 lung; 77.6% in the assay with HOP-92 NSCLC. In addition, the growth with NCI-H522 lung is 71.7%; in the assay with 786-0 renal, 77.8%; in the assay on COLO 205 colon, 90.8%.
In the case of `CCOC(=O)c1c(C)oc2ncnc(N3CCN(C(=O)COc4ccc(SC)cc4)CC3)c12`, the growth is 93.9% in the assay on NCI-H23 lung; 83.3% in the assay on NCI-H226 lung; 99.3% in the assay with NCI-H322M lung; 98.7% in the assay on NCI-H460 lung; 78.9% in the assay on HOP-92 NSCLC; 74.9% in the assay on NCI-H522 lung. Moreover, the growth in the assay on A549/ATCC NSCLC is 90.2%; in the assay with 786-0 renal, 95.8%; with COLO 205 colon, 98%.
As to `O=C(N=Nc1c(O)[nH]c2ccc(Br)cc12)c1cc(-c2ccccc2)on1`, the growth with NCI-H23 lung was 96.9%; in the assay with NCI-H226 lung it was 99.8%; in the assay on NCI-H322M lung it was 108%; in the assay on NCI-H460 lung, 101%; in the assay with HOP-92 NSCLC, 96.8%; in the assay with NCI-H522 lung, 85%. Besides, the growth was 103% in the assay with A549/ATCC NSCLC, 105% with 786-0 renal and 125% in the assay on COLO 205 colon.
In the case of `NCCNc1nc(Nc2ccc(-c3nc4ccccc4[nH]3)cc2)c2cn[nH]c2n1`, the growth was 57.9% with NCI-H23 lung; 81.4% with NCI-H226 lung; 98.9% with NCI-H322M lung; 97.5% with HOP-62 NSCLC; 54.9% in the assay on NCI-H460 lung; 60.4% in the assay with HOP-92 NSCLC. For the same compound, the growth in the assay with A549/ATCC NSCLC is 101%; in the assay with 786-0 renal it was 93%; in the assay on COLO 205 colon, 20.8%.
On to `CC(C)C1=C[C@@]23CC[C@@H]4[C@](C)(CCC[C@@]4(C)C(=O)N4CCCNCC4)[C@H]2C[C@@H]1[C@H]1C(=O)CCC(=O)[C@H]13`, for which the growth with NCI-H23 lung was 96.4%; in the assay on NCI-H226 lung it was 101%; with NCI-H322M lung, 106%; with NCI-H460 lung, 104%; in the assay on HOP-92 NSCLC it was 101%; in the assay with NCI-H522 lung, 91.5%. Also, the growth was 101% in the assay on A549/ATCC NSCLC, 104% in the assay with 786-0 renal and 134% in the assay on COLO 205 colon.
With `COc1ccc(NC(=O)c2ccc(/C=C/C(=O)c3ncc[nH]3)cc2)cc1`, the growth in the assay on NCI-H23 lung was 64.7%; in the assay on NCI-H226 lung, 96.5%; with NCI-H322M lung it was 85.4%; in the assay on NCI-H460 lung, 64%; with HOP-92 NSCLC it was 104%; in the assay on NCI-H522 lung, 51.4%. The growth was 81.5% with A549/ATCC NSCLC, 67.1% in the assay with 786-0 renal and 72.4% in the assay on COLO 205 colon.
Consider `O=C(N/N=C/c1c[nH]c2ccccc12)c1cc(-c2ccccc2)on1`, for which the growth with NCI-H23 lung was 93.6%; with NCI-H226 lung, 87.6%; in the assay with NCI-H322M lung, 82.9%; in the assay with NCI-H460 lung, 98.1%; in the assay on HOP-92 NSCLC, 92.1%; in the assay with NCI-H522 lung it was 75%. Further, the growth in the assay with 786-0 renal was 97.9%; in the assay on COLO 205 colon it was 113%.
